About 83,000 compounds went through this panel and 20% of them were active in at least one assay; those are over-represented in the sample as a whole.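 Growth was measured after 48 h exposure to one concentration of compound in 96-well plates. Values under 10 count as active.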 Values without a mark were called inactive. Activity calls are given as the source filed them.

The experiment deals with UACC-62 melanoma. The experiment can be described thus: NCI-60 one-dose screen, 48 h (100 = growth as untreated, 0 = no growth, -100 = all killed). As to conditions: 10 µM unless noted. The procedure: Growth inhibition of the UACC-62 human tumor cell line is measured as a screen for anti-cancer activity. Cells are grown in 96 well plates and exposed to the test compound for 48 hours. Compounds are tested at a single concentration, which is 10^-5 M for most compounds. The reported endpoint is percent growth (GI% or GIPRCNT), where numbers from 0 - 100% represent growth inhibition, and numbers from -100% - 0 represent cell death. For example, a value of 40 represents 60% growth inhibition. A value of 0 means no net growth occurred over the course of the experiment. A value of -40 indicates 40% of cells at the beginning of the experiment died by the end of the experiment. A value of -100 means all cells are dead at the end of the experiment.
NCI-60 Human Tumor Cell Lines Screen was performed using the standard one-dose NCI protocol, which is described in more detail at https://dtp.cancer.gov/discovery_development/nci-60/default.htm.
Compounds with GIPRCNT values below 10 were considered active. Activity score was based on GIPRCNT using the following formula: […]
Score is 0 for GIPRCNT values of 100 or above, 50 for GIPRCNT values of 0, and 100 for GIPRCNT values of -100.
With `O=S(=O)(Nc1ccc(Br)c(Cl)c1)c1ccc(-c2cnc(C3CC3)o2)cc1`, the growth was 30.1%.

`CCCCn1c(-c2ccc(C(=O)O/N=C(\N)c3ccc4ccccc4c3)cc2)nc(-c2ccccc2)c1-c1ccccc1`: the growth was 76.2%.

Consider `FC(F)(F)Oc1ccc2nc3nc4ccc[nH]c4cc3c2c1`, for which the growth is 81%.

Turning to `c1csc(C2=NN3C(C2)c2ccccc2OC3c2ccncc2)c1` (stereo not given), the growth was 94.1%.

As to `Cn1cccc1-c1nc2c3c(ccc2[nH]1)C(=O)c1ccccc1C3=O`, the growth was 80.5%.

Regarding `COc1cc2nc(N3CCCC3)nc(NCC3CCCCC3)c2cc1OC`, the growth is 87%.

As for `O=C(N=Nc1c(O)[nH]c2ccc(Br)cc12)c1cc(-c2ccccc2)on1`, the growth is 103%.

With `CC[C@@H]1O[C@H](O[C@@H](c2cnc[nH]2)[C@H](NC(=O)c2nc([C@H](CC(N)=O)NC[C@@H](N)C(N)=O)nc(N)c2C)C(=O)N[C@H](C)[C@H](O)[C@H](C)C(=O)N[C@@H](C(=O)NCCc2nc(-c3nc(C(=O)NCCCCN=C(N)N)cs3)cs2)[C@@H](C)O)[C@H](O[C@@H]2O[C@H](CO)[C@H](O)[C@H](OC(N)=O)[C@@H]2O)[C@H](C)[C@@H]1C`, the growth was 37.5%.

Take `Cn1cc(-c2nonc2-c2cn(C)c3ccc(F)cc23)c2cc(F)ccc21`: the growth was 50.6%.

Consider `CC(=O)O[C@H]1CC[C@]2(C)[C@H]3CC=C4[C@@H]5CC(C)(C)CC[C@]5(C(=O)NCCNCCN)CC[C@@]4(C)[C@]3(C)CC[C@H]2C1(C)C`, for which the growth is -21.2% (active).

Turning to `Cc1oc(-c2ccc(Cl)cc2Cl)cc1C(=O)Nc1nccs1`, the growth was 91.7%.

Turning to `C#Cc1cccc(NC(=O)c2ccccc2NC(=O)CCl)c1`, the growth was 85.1% [8.25 µM].

For `CC(=O)Oc1ccc(Cl)cc1CN(C(C)=O)C1CCCCC1`, the growth is 86.8%.

On to `O=[N+]([O-])c1ccccc1/C=N\NC(=S)N/N=C/c1ccccc1[N+](=O)[O-]`, for which the growth is 55.5%.

Take `C=CC(=O)Nc1cccc(Nc2nc(SC)nc(-c3cccc([N+](=O)[O-])c3)c2C#N)c1`: the growth was 65.7%.

`C=C1c2nc3ccccc3n2C=C(c2cccc(Cl)c2)N1Cc1ccc(OC)cc1`: the growth is 44.7%.

For `CC1=C[C@H]2c3c(c(O)c(O)c4oc5ccccc5c(=O)c34)[C@H](c3cc(O)c(O)c4oc5ccccc5c(=O)c34)[C@H]2C(C)(C)C1`, the growth is -65.5% (active).

Regarding `CN(C)[C@@H]1C(=O)C(C(=O)NCc2nc3[nH]cnc(=S)c3[nH]2)=C(O)[C@@]2(O)C(=O)C3=C(O)c4c(O)cccc4[C@@](C)(O)[C@H]3C[C@@H]12`, the growth is 25.5%.

With `CC(C)(C)c1cc(/C=N\NC(=O)/C=C/C=C/c2ccc3c(c2)OCO3)c(O)c(C(C)(C)C)c1`, the growth was 71.5%.

As to `CC1=C[C@H]2c3c(c(O)c(O)c4oc5cc(O)ccc5c(=O)c34)[C@H](c3cc(O)c(O)c4oc5cc(O)ccc5c(=O)c34)[C@H]2C(C)(C)C1`, the growth is 5.54% (active).

`O=C(CN1C(=O)/C(=C/c2ccc(Cl)cc2)SC1=S)NCCCN1CCOCC1`: the growth was 97%.

With `Cc1nc2c3c(-c4ccccc4)c(-c4ccccc4)oc3ncn2n1`, the growth was 92.3%.

On to `CCOC(=O)c1csc(NC(=O)COc2cccc(/C=C3\CSc4ccccc4C3=O)c2)n1`, for which the growth was 64.4%.

Take `O=C1CC(=NCC(=O)n2c(-c3ccccc3)nc3ccccc32)NN1`: the growth was 94.9%.

As to `COc1cc2c(cc1OC)C(Sc1ccc(SC)cc1)c1c(nc(N)c(C#N)c1N)O2` (stereo not given), the growth is -61.3% (active).

As to `CC(C)(C)N1CCC1CN` (stereo not given), the growth is 112%.

Regarding `COc1ccc(C2Nc3c(c(C(C)(C)C)nn3-c3ccccc3)C(=O)CS2)cc1` (stereo not given), the growth is 80%.

Take `COc1cc(-c2nn(C)nc2-c2cc3ccccc3s2)cc(OC)c1OC`: the growth was 26%.

`COc1cc(-c2nc3cc(Cl)c(Cl)cc3[nH]2)ccc1OCC(=O)N=Nc1c(O)[nH]c2ccccc12`: the growth is -93.9% (active).

As to `c1ccc(-c2c(-c3ccccc3)[n+](Cc3ccc4ccccc4c3)c(-c3ccc(-c4nc5ccccc5s4)cc3)n2Cc2ccc3ccccc3c2)cc1`, the growth is -75.2% (active).

Take `O=C(/C=C/c1cccc([N+](=O)[O-])c1)c1ccc(O)c(CN2CCN(c3cc4c(cc3F)c(=O)c(C(=O)O)cn4C3CC3)CC2)c1`: the growth was 53%.

For `N#CN1CC[C@H](C(=O)Nc2cc3cc(C(N)=O)ccc3cn2)C1`, the growth is -34.5% (active).

On to `CN(C)C(=S)N=Nc1c(O)[nH]c2ccccc12`, for which the growth is -16.9% (active).

Regarding `O=C1Nc2c(ccc(Cl)c2Cl)/C1=C\c1ccc(C(F)(F)F)cc1`, the growth is 61.9%.

For the compound `Oc1ccc(N=Cc2ccccc2O)cc1`, the growth was 96.8%.

With `COc1ccc(/C=C\c2cc(OC)c(OC)c(OC)c2)cc1OCC(=O)Nc1ccc2nc(C)sc2c1`, the growth is 11.9%.

With `CCN(CC)CCCCNc1c2ccc(Cl)cc2nc2ccc(OC)cc12`, the growth is -30.8% (active).

Take `COc1cc(C)c(C2C(C#N)=C(N)Oc3n[nH]c(-c4cccs4)c32)cc1C(C)C` (stereo not given): the growth is 96.1%.

On to `COc1ccc(C2C(C#N)=C(N)Oc3n[nH]c(-c4cccs4)c32)cc1I` (stereo not given), for which the growth is 79.1%.

Consider `C#CCOc1ccc2ncnc(N3CCN(C(=O)CCl)CC3)c2c1`, for which the growth was 68.2% [8.25 µM].

Source of the values: PubChem BioAssay (NCI).
